Measurements from PubChem BioAssay (EPA / NIEHS).
Records with an inconclusive call do not appear. The source made the active and inactive calls. Rule for the calls: active = hit-call score of the fitted dose curve at least 0.9, where 1 is the maximum; inconclusive = response in the unintended direction; inactive = score below 0.9.

target: human Beta-secretase (BACE), BACE1 (gene 23621) (UniProt P56817); experiment: NVS_ENZ_hBACE: NovaScreen (NVS) Enzymatic Assay for human Beta-secretase (BACE) (AID 2283140);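 note: hits are inhibitors that reduce fluorescent substrate signal versus DMSO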
Sequence (P56817 whole entry, looked up): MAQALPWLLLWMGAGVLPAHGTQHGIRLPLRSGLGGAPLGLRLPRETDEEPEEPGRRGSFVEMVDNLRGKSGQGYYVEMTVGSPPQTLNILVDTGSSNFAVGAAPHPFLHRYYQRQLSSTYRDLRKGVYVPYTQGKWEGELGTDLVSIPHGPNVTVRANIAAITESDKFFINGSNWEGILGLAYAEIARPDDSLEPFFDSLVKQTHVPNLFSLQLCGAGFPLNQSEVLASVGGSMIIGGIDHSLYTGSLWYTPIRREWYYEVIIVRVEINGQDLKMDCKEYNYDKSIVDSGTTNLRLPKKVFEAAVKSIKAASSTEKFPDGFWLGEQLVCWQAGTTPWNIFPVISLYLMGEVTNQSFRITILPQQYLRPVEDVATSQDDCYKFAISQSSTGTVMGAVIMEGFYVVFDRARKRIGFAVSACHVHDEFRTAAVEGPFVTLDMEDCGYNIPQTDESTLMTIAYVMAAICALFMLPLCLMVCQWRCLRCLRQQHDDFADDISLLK
Protocol: NVS_ENZ_hBACE is a biochemical, single-readout assay that uses extracted gene-proteins from SF9 in a cell-free assay. Measurements were taken 1 hour after chemical dosing in a 96-well plate.NVS_ENZ_hBACE is one of one assay component(s) measured or calculated from the NVS_ENZ_hBACE assay. It is designed to make measurements of enzyme activity, a form of enzyme reporter, as detected with fluorescence intensity signals by Fluorescence technology.Data from the assay component NVS_ENZ_hBACE was analyzed into 1 assay endpoint. This assay endpoint, NVS_ENZ_hBACE, was analyzed in the positive analysis fitting direction relative to DMSO as the negative control and baseline of activity. Using a type of enzyme reporter, loss-of-signal activity can be used to understand changes in the enzymatic activity as they relate to the gene BACE1. Furthermore, this assay endpoint can be referred to as a primary readout, because […]. To generalize the intended target to other relatable targets, this assay endpoint is annotated to the protease intended target family, where the subfamily is aspartate protease.
Binding assays used specific radioligands (tritiated, iodinated) with non-radioactive competitive displacement ligands in agonist or antagonist protocols (as indicated) and various reference compounds and inhibitors to titrate specific binding to receptors and transporters. Most enzyme assays (CYPs, kinases, phosphatases, proteases, HDACs) used recombinant protein and specific substrates (fluorescence mostly, some colorimetric and radioactive) and inhibitors, followed by a biochemical separation of substrate and product. All assays for the biochemical HTS were initially run in duplicate at a single concentration (10 uM for CYP450 assays and 25 uM for all others). […] Each assay was run with positive and negative controls, and concurrent controls on every plate. The follow-up (secondary) screen tested active chemical-pairs in concentration series, as well as a few additional assays not tested in the primary screen, some selected negative inactives, and several cases re-run in the concentration series for confirmatory purposes.

Row | Structure (SMILES) | outcome | AC50
1 | CCCCC(CC)C(=O)OCCOCCOCCOC(=O)C(CC)CCCC (stereo not given) | inactive | –
2 | S=P(N1CC1)(N1CC1)N1CC1 | – | 22.4 µM (active)
3 | CCCCCCCCCCCCCCCCOS(=O)(=O)O | – | 1.27 µM (active)
4 | C=CCc1cc(S(=O)(=O)c2ccc(O)c(CC=C)c2)ccc1O | – | 15.2 µM (active)
5 | CCCCN1C(=O)[C@@H]([C@H](O)C2CCCCC2)NC(=O)C12CCN(Cc1ccc(Oc3ccc(C(=O)O)cc3)cc1)CC2 | inactive | –
6 | CCCCCCCCCC | inactive | –
7 | O=C(N[C@H](CO)[C@H](O)c1ccc([N+](=O)[O-])cc1)C(Cl)Cl | inactive | –
8 | CC[C@H](C)C(=O)O[C@H]1C[C@H](O)C=C2C=C[C@H](C)[C@H](CC[C@@H](O)C[C@@H](O)CC(=O)O)[C@H]21 | inactive | –
9 | OCc1c[nH]c2ccccc12 | – | 25 µM (active)
10 | CCCCCCCC/C=C\CCCCCCCC(=O)OC[C@@H](O)[C@H]1OC[C@H](O)[C@H]1O | – | 6.7 µM (active)
